Test results as given in PubChem BioAssay (EPA / NIEHS).
Active and inactive are the calls of the source. The calls were made as follows: active = hit-call score of the fitted dose curve at least 0.9, where 1 is the maximum; inactive = score below 0.9.

What was measured:
[1] = ATG_CRE_CIS: Attagene CIS-FACTORIAL HepG2 Assay for human cAMP Responsive Element (CRE) binding protein 3 (AID 2282926); conditions: HepG2 CRE cis-reporter, Attagene multiplexed mRNA; actives raise or lower the signal
In short: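 Endogenous transcription factor activity read via CRE-regulated reporter transcripts in transfected HepG2 cells. After 24 h exposure, RNA was reverse-transcribed, amplified, fluorescently labelled and sized by capillary electrophoresis; gain or loss fitted against DMSO.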

[2] = target: CCAAT/enhancer-binding protein beta (Homo sapiens) (UniProt P17676); assay: ATG_C_EBP_CIS: Attagene CIS-FACTORIAL HepG2 Assay for human CCAAT/Enhancer Binding Protein (C/EBP) beta (AID 2282927); conditions: HepG2 Attagene cis-factorial transcription factor reporter; actives raise or lower the signal
Sequence of CCAAT/enhancer-binding protein beta (Homo sapiens) (P17676 whole entry, looked up): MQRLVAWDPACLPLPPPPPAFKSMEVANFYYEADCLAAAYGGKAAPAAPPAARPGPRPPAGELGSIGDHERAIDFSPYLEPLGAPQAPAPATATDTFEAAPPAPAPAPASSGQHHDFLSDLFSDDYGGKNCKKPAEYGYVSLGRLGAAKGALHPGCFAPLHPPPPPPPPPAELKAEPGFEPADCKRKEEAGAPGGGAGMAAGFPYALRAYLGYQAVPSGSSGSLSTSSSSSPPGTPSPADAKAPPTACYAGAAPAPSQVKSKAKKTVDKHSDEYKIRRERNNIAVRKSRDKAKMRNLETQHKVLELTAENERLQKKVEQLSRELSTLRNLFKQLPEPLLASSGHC
In short: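 HepG2, transient MRTU transfection, 24 h treatment. RT-PCR plus CE fluorescence; DMSO negative control, bidirectional fit.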

[3] = ATG_CMV_CIS: Attagene CIS-FACTORIAL HepG2 Assay for human CMV (Internal Marker) (AID 2282928); conditions: HepG2 CMV promoter reporter, transcription factor profiling; actives raise or lower the signal;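 also: endpoint acts as a background internal control marker rather than a target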
In short: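 Readout: fluorescent reporter cDNA fragments separated by capillary electrophoresis after RT-PCR and HpaI cut. Cells: HepG2 carrying transfected cis-promoter reporter constructs, dosed 24 h. Endpoint serves as background internal-marker control, fit bidirectionally versus DMSO.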

[4] = ATG_DR4_LXR_CIS: Attagene CIS-FACTORIAL HepG2 Assay for human Liver X Receptor (LXR), DR4 submotif (AID 2282929); conditions: HepG2 Attagene DR4 cis-reporter, mRNA transcription; actives raise or lower the signal
In short: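 Endogenous factor activity at a DR4 cis-element is read as reporter mRNA in transiently transfected HepG2 cells. Exposure lasts 24 h; transcripts are amplified, fluorescently labelled and sized by capillary electrophoresis, with DMSO as baseline.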

[5] = ATG_AP_2_CIS: Attagene CIS-FACTORIAL HepG2 Assay for human Activator Protein 2 (AP-2) (AID 2282932); conditions: HepG2 AP-2 cis-reporter, Attagene transcription factor profiling; actives raise or lower the signal
In short: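 Liver-derived HepG2 line, cis-reporter system measuring endogenous factors; 24 h dosing; reporter mRNA detected by fluorescent RT-PCR and capillary electrophoresis.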

[6] = ATG_E_Box_CIS: Attagene CIS-FACTORIAL HepG2 Assay for human Enhancer Box (E-box) (AID 2282936); conditions: HepG2 E-box cis-reporter transcription, actives raise or lower the signal
In short: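 In this cell-based setup, HepG2 cells bearing transfected promoter-driven reporter units were exposed to chemicals for 24 h; reporter transcripts were amplified, 6-FAM-labelled, cut with HpaI and sized by capillary electrophoresis.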

[7] = ATG_EGR_CIS: Attagene CIS-FACTORIAL HepG2 Assay for human Early Growth Response 1 (EGR1) (AID 2282938); conditions: HepG2 Attagene CIS-FACTORIAL EGR reporter mRNA; actives raise or lower the signal
In short: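 HepG2, transient MRTU transfection (cis promoters), 24 h compound. RNA → RT (oligo-dT) → PCR → 6-FAM labelling → HpaI cut → CE fluorescence. Bidirectional fit, DMSO baseline.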

[8] = ATG_M_19_CIS: Attagene CIS-FACTORIAL HepG2 Assay for M19 Transcription Factor (Internal Marker) (AID 2282939); conditions: HepG2 Attagene CIS-FACTORIAL M19 internal marker reporter; actives raise or lower the signal
In short: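 Signals come from fluorescence of labelled reporter-specific PCR fragments resolved by capillary electrophoresis, following 24 h treatment of HepG2 cells transfected with cis-promoter reporter units; activity was fitted in both directions relative to DMSO.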

[9] = ATG_Ets_CIS: Attagene CIS-FACTORIAL HepG2 Assay for human Erythroblast Transformation Specific (ETS) (AID 2282941); conditions: HepG2 ETS cis-reporter transcription, actives raise or lower the signal
In short: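 RT-PCR/capillary electrophoresis fluorescence read-out of reporter mRNA; HepG2 transient multi-reporter transfection; 24 h compound exposure; gain or loss of signal fitted bidirectionally relative to DMSO.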

[10] = target: Hepatocyte nuclear factor 3-beta (Homo sapiens) (UniProt Q9Y261); assay: ATG_FoxA2_CIS: Attagene CIS-FACTORIAL HepG2 Assay for human Forkhead box A2 (FOXA2) (AID 2282942); conditions: HepG2 cis-reporter transcription factor activity, 24 h; actives raise or lower the signal
Sequence of Hepatocyte nuclear factor 3-beta (Homo sapiens) (Q9Y261 whole entry, looked up): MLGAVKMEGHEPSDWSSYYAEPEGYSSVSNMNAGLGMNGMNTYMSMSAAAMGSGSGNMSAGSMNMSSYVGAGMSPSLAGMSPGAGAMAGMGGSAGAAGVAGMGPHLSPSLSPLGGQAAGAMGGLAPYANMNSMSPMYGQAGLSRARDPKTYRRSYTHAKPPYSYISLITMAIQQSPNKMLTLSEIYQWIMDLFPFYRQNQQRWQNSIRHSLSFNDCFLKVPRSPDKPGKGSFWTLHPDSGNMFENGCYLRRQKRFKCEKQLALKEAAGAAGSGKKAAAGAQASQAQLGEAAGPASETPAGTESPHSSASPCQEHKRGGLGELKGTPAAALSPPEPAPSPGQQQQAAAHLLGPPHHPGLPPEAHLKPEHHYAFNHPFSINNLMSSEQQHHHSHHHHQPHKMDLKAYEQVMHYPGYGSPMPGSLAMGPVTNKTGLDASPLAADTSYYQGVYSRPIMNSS
In short: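 Cells: HepG2, transient multiplex reporter transfection. Exposure 24 h. Detection: reporter-specific RT-PCR, fluorescent labelling, restriction digest, capillary electrophoresis. Analysis: bidirectional curve fit, DMSO as negative control.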

[11] = ATG_FoxO_CIS: Attagene CIS-FACTORIAL HepG2 Assay for human Forkhead box O (FoxO) (AID 2282943); conditions: HepG2 Attagene cis-reporter, FoxO element, mRNA; actives raise or lower the signal
In short: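 Transfected HepG2 reporter cells exposed to test chemical for 24 h; reporter RNA measured by reverse transcription, PCR and fluorescent capillary electrophoresis; curves fitted for increases and decreases against DMSO.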

[12] = ATG_GATA_CIS: Attagene CIS-FACTORIAL HepG2 Assay for human GATA Binding Protein (AID 2282944); conditions: HepG2 GATA cis-element reporter, Attagene multiplex mRNA; actives raise or lower the signal
In short: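 After transfecting HepG2 cells with multiple cis-regulated reporter units, chemicals are dosed for 24 h; isolated RNA undergoes RT-PCR and fluorescent labeling before capillary electrophoresis, with activity expressed against DMSO.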

[13] = ATG_M_32_CIS: Attagene CIS-FACTORIAL HepG2 Assay for M32 Transcription Factor (Internal Marker) (AID 2282949); conditions: HepG2 Attagene cis-factorial M32 reporter, mRNA; actives raise or lower the signal;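 also: background control marker of the multiplexed CIS panel rather than a real target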
In short: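 HepG2 transfectants (cis-regulated reporter transcription units) dosed 24 h. Reporter mRNA by RT-PCR plus CE, analysed as gain or loss relative to DMSO.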

[14] = ATG_M_06_CIS: Attagene CIS-FACTORIAL HepG2 Assay for M06 Transcription Factor (Internal Marker) (AID 2282950); conditions: HepG2 Attagene CIS-FACTORIAL M06 internal marker reporter; actives raise or lower the signal
In short: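 HepG2 liver cells, 24 h exposure. Reporter transcripts from transfected cis-element constructs quantified by RT-PCR/capillary electrophoresis fluorescence. Bidirectional curve fit against DMSO.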

[15] = ATG_PXRE_CIS: Attagene CIS-FACTORIAL HepG2 Assay for human Pregnane X Receptor Element (PXRE) (AID 2282957); conditions: HepG2 Attagene CIS-FACTORIAL PXRE reporter, mRNA; actives raise or lower the signal
In short: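 Reporter transcripts under endogenous PXR-responsive cis-regulation quantified from total RNA of transfected HepG2 cells 24 h post-dosing, via RT-PCR with fluorescent primer extension and capillary electrophoresis. Gain or loss of signal fitted against DMSO baseline.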

[16] = ATG_Sox_CIS: Attagene CIS-FACTORIAL HepG2 Assay for human SRY-box transcription factor (SOX) (AID 2282960); conditions: HepG2 Attagene cis-factorial SOX reporter, mRNA; actives raise or lower the signal
In short: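 Cells were transfected with reporter constructs under cis-regulatory promoters, then exposed to chemicals for 24 h. Reporter transcripts were quantified by fluorescence after RT-PCR and capillary electrophoresis; activity was fitted in both directions against DMSO.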

[17] = target: Transcription factor Sp1 (Homo sapiens) (UniProt P08047); assay: ATG_Sp1_CIS: Attagene CIS-FACTORIAL HepG2 Assay for human Specificity Protein 1 (Sp1) (AID 2282961); conditions: HepG2 Sp1 cis-reporter transcription, actives raise or lower the signal
Sequence of Transcription factor Sp1 (Homo sapiens) (P08047 whole entry, looked up): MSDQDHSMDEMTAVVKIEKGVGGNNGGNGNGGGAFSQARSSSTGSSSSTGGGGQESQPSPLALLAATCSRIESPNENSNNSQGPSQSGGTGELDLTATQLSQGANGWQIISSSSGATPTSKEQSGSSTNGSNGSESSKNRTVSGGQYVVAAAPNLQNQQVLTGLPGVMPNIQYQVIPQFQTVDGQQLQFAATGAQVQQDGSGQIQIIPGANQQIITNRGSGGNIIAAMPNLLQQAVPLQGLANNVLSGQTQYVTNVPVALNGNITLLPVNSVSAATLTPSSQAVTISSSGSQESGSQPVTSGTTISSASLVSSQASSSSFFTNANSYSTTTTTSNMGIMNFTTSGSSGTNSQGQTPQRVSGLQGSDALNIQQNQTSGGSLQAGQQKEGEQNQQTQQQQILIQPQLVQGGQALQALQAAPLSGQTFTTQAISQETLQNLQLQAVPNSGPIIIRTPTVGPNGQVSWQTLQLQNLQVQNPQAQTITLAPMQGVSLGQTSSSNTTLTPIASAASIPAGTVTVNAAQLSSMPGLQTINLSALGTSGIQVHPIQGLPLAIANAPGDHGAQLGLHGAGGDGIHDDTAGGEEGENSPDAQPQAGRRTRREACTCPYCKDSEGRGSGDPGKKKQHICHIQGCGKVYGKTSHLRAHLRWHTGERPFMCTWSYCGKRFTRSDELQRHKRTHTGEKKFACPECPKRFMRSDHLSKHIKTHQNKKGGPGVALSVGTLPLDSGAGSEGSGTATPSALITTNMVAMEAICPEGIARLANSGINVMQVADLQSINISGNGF
In short: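 Measures mRNA induction of an Sp1-linked reporter in HepG2 cells 24 h post-dosing. Multiplexed reporters read by RT-PCR and capillary electrophoresis; DMSO serves as negative control and baseline.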

[18] = ATG_SREBP_CIS: Attagene CIS-FACTORIAL HepG2 Assay for human Sterol Regulatory Element Binding (SREBP) (AID 2282962); conditions: HepG2 Attagene cis-factorial SREBP reporter, mRNA; actives raise or lower the signal
In short: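 Readout: fluorescent reporter-transcript peaks resolved by capillary electrophoresis after RT-PCR. Cells were human HepG2 carrying transfected cis-promoter reporter constructs, dosed for 24 h. Gain or loss of signal was fitted against DMSO controls.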

[19] = target: Signal transducer and activator of transcription 3 (Homo sapiens) (UniProt P40763); assay: ATG_STAT3_CIS: Attagene CIS-FACTORIAL HepG2 Assay for human Signal Transducer and Activator of Transcription 3 (STAT3) (AID 2282963); conditions: HepG2, Attagene cis-factorial STAT3 reporter transcription; actives raise or lower the signal
Sequence of Signal transducer and activator of transcription 3 (Homo sapiens) (P40763 whole entry, looked up, the tested form may be a part): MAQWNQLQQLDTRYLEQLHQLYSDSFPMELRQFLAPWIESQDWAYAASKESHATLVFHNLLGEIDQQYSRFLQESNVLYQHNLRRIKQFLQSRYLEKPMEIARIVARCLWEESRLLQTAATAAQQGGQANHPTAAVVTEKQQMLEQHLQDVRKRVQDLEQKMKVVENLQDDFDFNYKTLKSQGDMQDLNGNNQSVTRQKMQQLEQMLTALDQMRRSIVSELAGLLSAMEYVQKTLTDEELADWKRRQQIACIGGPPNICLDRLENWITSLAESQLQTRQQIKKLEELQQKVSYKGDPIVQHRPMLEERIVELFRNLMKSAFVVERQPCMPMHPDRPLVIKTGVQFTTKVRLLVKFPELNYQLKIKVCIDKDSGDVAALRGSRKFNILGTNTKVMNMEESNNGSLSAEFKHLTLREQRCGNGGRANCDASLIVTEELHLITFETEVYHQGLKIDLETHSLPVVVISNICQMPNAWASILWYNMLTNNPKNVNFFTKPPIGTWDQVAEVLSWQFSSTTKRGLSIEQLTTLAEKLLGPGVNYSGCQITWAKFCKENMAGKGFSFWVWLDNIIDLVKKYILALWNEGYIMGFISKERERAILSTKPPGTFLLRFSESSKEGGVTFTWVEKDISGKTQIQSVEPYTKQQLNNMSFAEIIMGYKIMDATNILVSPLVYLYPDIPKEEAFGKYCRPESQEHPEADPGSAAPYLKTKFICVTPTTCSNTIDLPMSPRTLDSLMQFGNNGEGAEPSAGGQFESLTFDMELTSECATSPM
In short: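 Fluorescence intensity of 6-FAM-labelled reporter fragments, separated by capillary electrophoresis after RT-PCR, gave the signal. Cells were HepG2 transfected with cis-element reporter units and treated 24 h; fitting was bidirectional relative to DMSO.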

[20] = ATG_TA_CIS: Attagene CIS-FACTORIAL HepG2 Assay for human TA Basal Promoter (AID 2282964); conditions: HepG2 Attagene CIS-factorial TA basal promoter reporter; actives raise or lower the signal
In short: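 Fluorescence from labelled RT-PCR reporter fragments, separated by capillary electrophoresis, gives the signal. Cells: HepG2 transiently carrying multiple reporter units, 24 h chemical dosing. Gain or loss relative to DMSO.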

Measured: AC50

Cc1ccccc1CCl
inactive: all assays above

CCCCCCCCCCCC#N
active: [3] 103 µM | [4] 148 µM | [15] 27.8 µM | [16] 103 µM | [17] 76.4 µM | [18] 128 µM
inactive: all other assays above

CC1OC(C)OC(C)O1 (stereo not given)
inactive: all assays above

O=P1(NCCCl)OCCCN1CCCl (stereo not given)
active: [15] 50.2 µM
inactive: all other assays above

O=[N+]([O-])O.O=[N+]([O-])O.[Cd]
active: [1] 1.98 µM | [2] 1.83 µM | [3] 0.873 µM | [4] 0.666 µM | [7] 1 µM | [12] 11.1 µM | [15] 0.872 µM | [16] 1.31 µM | [17] 1.38 µM | [19] 11.1 µM
inactive: [5] | [6] | [8] | [9] | [10] | [11] | [13] | [14] | [18] | [20]

Cc1cc(C)c(C2=C(OC(=O)CC(C)(C)C)C3(CCCC3)OC2=O)c(C)c1
active: [1] 127 µM | [4] 28.5 µM | [7] 104 µM | [15] 7.83 µM | [17] 88.6 µM | [18] 166 µM
inactive: all other assays above
